Test [1] can be described thus: qHTS assay for small molecule agonists of the antioxidant response element (ARE) signaling pathway (AID 651741; active means well fitted activation curve with a large enough effect in the signal ratio; the % refers to the signal ratio; further: potency means the concentration at half of the fitted maximal effect). In short, it runs like this: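 Quantitative HTS in HepG2 cells stably expressing an ARE-beta-lactamase reporter; 16 h compound exposure at 37 C, followed by 2 h room-temperature incubation with LiveBLAzer B/G FRET substrate and fluorescence measurement.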
Background: Quantitative high-throughput screening tests each substance at several concentrations.

The nature of test [2]: qHTS assay for small molecule activators of the nuclear factor-kappa B (NF-kB) signaling pathway (AID 651749; active means well fitted activation curve with a large enough effect in the signal ratio; the % refers to the signal ratio). Particulars: NF-kB-bla ME-180 cells, beta-lactamase FRET ratio, 16 h; stronger effect = higher value. The gist of the method: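 Readout: beta-lactamase reporter driven by an NF-kB response element, detected fluorescently as loss of FRET. Cells were the ME-180 line, treated 16 hr at 37C with pin-transferred compound.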

A short description of test [3]: qHTS of Trypanosoma Brucei Inhibitors: LOPAC Validation (AID 624147). The gist of the method: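 Luminescent Kinase-Glo Plus end-point after 45 min room-temperature reaction of T. brucei pyruvate kinase started with 130 uM ADP (final). Buffer TEA 50 mM pH 7.2 with KCl, MgCl2, BSA, Tween-20; titration-based qHTS with fitted concentration-effect curves.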
Test [4] has as its target Glucagon-like peptide 1 receptor (Homo sapiens) (UniProt P43220). Put plainly: qHTS of GLP-1 Receptor Agonists: LOPAC Validation (AID 624148).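 Further: luminescence from a luciferase reporter switched on by cAMP; higher luminescence signal means agonism.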 In short, it runs like this: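 Agonism scored as increased luciferase luminescence driven by cAMP in HEK293 clones carrying GLP-1R. Cells settled 12 hours, received compound for 4-6 hr at 37 deg C, 5% CO2, and were read after 12 min detection reagent at RT.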

Test [5] in a line: qHTS of Nrf2 Activators: LOPAC Validation (AID 624149). In short, it runs like this:
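Luminescence read-out of ARE-luciferase activation: AREc32_Fluc cells treated with compounds for 24 hr at 37 deg C, then lysed with Steady-Glo for 30 min at room temperature before reading.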

Test [6] in a line: HTS Assay for Allosteric Antagonists of the Human D2 Dopamine Receptor: Hit Validation in HTRF (AID 624455). Further: potency means the concentration at half of the fitted maximal effect.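 Further: stable D1 dopamine receptor cell line scored for blocking the D1 response.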 The gist of the method:
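First, antagonism was screened by calcium flux in a force-coupled, inducible Hek293 Trex D2 line challenged with EC80 dopamine. Hits then went into an HTRF assay in cells stably expressing D1, testing inhibition of the D1 response.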
Background: TR-FRET usually uses a lanthanide donor and a delayed reading to cut background.

Test [7] can be described thus: qHTS assay for small molecule activators of the p53 signaling pathway (AID 651743; active means well fitted activation curve with a large enough effect in the signal ratio, not every such curve was filed as active; the % refers to the signal ratio). Particulars: HCT-116 p53RE-bla, beta-lactamase FRET ratio, 16 h; activation: stronger effect = higher value. The gist of the method: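 Read-out is fluorescence intensity from the LiveBLAzer B/G FRET substrate, added for 2 hours at room temperature after HCT-116 p53RE-bla cells had been incubated with compounds for 16 hours at 37 C.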

Test [8] has as its target Glutaminase kidney isoform, mitochondrial (Homo sapiens) (UniProt O94925). The test is described as follows: qHTS for Inhibitors of Glutaminase (GLS): LOPAC Validation (AID 624146). Further: nearly all actives have a fitted effect of over 60% in size. Further: potency means the concentration at half of the fitted maximal effect. In short, it runs like this:
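Enzyme dispensed in phosphate buffer (45 mM, pH 8.2, 0.02% Tween-20), compounds pinned in, then 1 mM L-glutamine solution and the glutamate oxidase–HRP–Amplex Red mix added; fluorescence read immediately and again after 30 min at room temperature.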

Test [9] can be described thus: Cytotoxicity counterscreen for NFkB agonists and antagonists (AID 624476).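 Further: potency means the concentration at half of the fitted maximal effect; cells exposed to compound for 48 hours.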 In general terms: The purpose of a counterscreen is to sort out artefacts and off-target activity.
A short description of test [10]: qHTS Assay for Identification of Small Molecule Agonists for NFkB Signaling Pathway. (AID 624478).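 Further: compounds tested together with TNF alpha at its EC50 of 10 pM.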 The gist of the method:
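ME-180 cervical carcinoma, stable NFkB-RE beta-lactamase reporter; 1000 cells/well, overnight attachment; cpd + TNF alpha 10 pM final, 5 h 37 C; LiveBLAzer 2 h RT; FRET 460/530 nm, ex 405 nm.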

The nature of test [11]: Cell Proliferation Assay against the TMD8 Cell Line (AID 651645).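 Further: cells exposed to compound for 48 h before reading.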 As to conditions: TMD8 DLBCL cell line proliferation/viability; at 46.1 µM (top of the series). The gist of the method:
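Viability by CellTiter-Glo after 48 h compound exposure of 500 log-phase TMD8 cells per well (RPMI, 5% FBS). Percent activity scaled between DMSO (100%) and 9.2 uM final bortezomib (0%).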

The nature of test [12]: Cell Proliferation Assay against the HBL1 Cell Line (AID 651646).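 Further: cells exposed to compound for 48 h before reading.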 As to conditions: HBL1 DLBCL cells; at 46.1 µM (top of the series). In short, it runs like this:
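Luminescent ATP read-out (CellTiter-Glo) after 48 h compound exposure of HBL1 cells at 37 °C; percent activity was scaled between DMSO as 100% and 9.2 uM bortezomib (final) as 0%.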

The nature of test [13]: Cell Proliferation Assay against the TMD8 Cell Line (Caspase readout at 8 hrs) (AID 651713). The gist of the method: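 Seed log-phase TMD8 cells, add compound by pin tool, incubate 8 h at 37C under 5% CO2, equilibrate to room temperature, add Caspase-Glo, wait 15 min, read luminescence; percent activity uses DMSO and 9.2 uM bortezomib controls.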

Molecules are shown by their SMILES. Several values for one entry are separate records, joined by “and”; a condition that tells them apart may be missing. Equal values may be shown once. Records with an inconclusive call do not appear. Entries that show only a call come without a potency. Activity calls are given as the source filed them. Unless noted, the call rests on the fitted dose curve; in most records, active means well fitted curve in the direction sought with a large enough effect; inconclusive means small, poorly fitted or top-dose-only effect, or another doubt; inactive means no such curve, though single readings can be large; an effect the other way counts as inactive or inconclusive.

Chain of Glutaminase kidney isoform, mitochondrial (Homo sapiens) (O94925 whole entry, looked up, canonical isoform): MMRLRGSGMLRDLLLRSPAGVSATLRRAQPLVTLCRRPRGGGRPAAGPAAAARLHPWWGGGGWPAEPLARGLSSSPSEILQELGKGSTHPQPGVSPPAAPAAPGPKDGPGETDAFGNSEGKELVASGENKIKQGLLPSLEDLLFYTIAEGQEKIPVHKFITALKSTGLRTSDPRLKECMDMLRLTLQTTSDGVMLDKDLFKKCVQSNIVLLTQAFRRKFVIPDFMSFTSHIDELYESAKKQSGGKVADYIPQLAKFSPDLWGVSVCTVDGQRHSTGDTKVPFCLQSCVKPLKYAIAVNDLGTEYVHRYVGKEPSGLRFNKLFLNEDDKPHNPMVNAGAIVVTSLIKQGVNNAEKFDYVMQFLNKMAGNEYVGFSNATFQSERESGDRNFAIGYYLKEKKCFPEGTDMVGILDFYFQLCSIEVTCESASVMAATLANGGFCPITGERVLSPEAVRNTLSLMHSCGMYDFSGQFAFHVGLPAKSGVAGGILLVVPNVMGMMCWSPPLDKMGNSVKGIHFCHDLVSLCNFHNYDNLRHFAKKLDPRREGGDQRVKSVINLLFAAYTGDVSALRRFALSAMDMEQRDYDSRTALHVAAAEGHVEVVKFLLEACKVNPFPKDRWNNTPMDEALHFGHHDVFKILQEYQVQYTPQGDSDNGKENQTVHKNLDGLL
Chain of Glucagon-like peptide 1 receptor (Homo sapiens) (P43220 whole entry, looked up): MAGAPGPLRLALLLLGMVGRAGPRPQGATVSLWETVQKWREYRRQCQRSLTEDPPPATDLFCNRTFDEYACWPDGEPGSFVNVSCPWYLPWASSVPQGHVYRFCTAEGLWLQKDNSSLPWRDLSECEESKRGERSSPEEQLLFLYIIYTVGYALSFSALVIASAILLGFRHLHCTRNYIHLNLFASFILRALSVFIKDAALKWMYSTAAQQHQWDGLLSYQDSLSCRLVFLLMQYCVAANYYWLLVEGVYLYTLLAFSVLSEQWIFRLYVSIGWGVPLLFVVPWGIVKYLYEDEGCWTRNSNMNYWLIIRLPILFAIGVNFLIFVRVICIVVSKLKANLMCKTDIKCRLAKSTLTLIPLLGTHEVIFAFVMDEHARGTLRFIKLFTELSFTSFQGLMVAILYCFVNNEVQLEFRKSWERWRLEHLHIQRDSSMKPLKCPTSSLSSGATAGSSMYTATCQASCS

Take `Nc1nc2ccc([N+](=O)[O-])cc2s1`: in test [1], the Potency is 66.8 µM (active). The activation in test [2] was -0.326% (inactive).
For the molecule `C[N+](C)(C)CC(=O)[O-]`, the Potency entry in [3] was “inactive”.
On to `CN1CCc2cc(O)c(O)cc2C(c2ccccc2)C1` (configuration not stated), for which the Potency entry in [3] is “inactive”. Moreover, the result in test [4] and in [5] was inactive.
For `Oc1ccc(C2CNCc3sccc32)cc1O` (configuration not stated), the Potency result in test [3] is “inactive”. Moreover, the molecule was called inactive in test [4] and in [5]. Also, in test [6], the Potency is 0.146 µM (active).
On to `S=c1[nH]c2ccccc2s1`, for which the Potency in [1] is 37.6 µM (active) and 27.3 µM (active). Moreover, the activation in test [7] was -3.47% (inactive) and -2.03% (inactive).
With `O=C(O)c1ccccc1Nc1cccc(C(F)(F)F)c1`, the values for the activation in [7] and in test [2] were 3.61% (inactive) and -0.0531% (inactive), respectively.
As for `COc1ccccc1N1CCN(CCCCNS(=O)(=O)c2cccc3c(N(C)C)cccc23)CC1`, the Potency entry in test [3] and in test [6] was “inactive” throughout. For the same molecule, the result in [4] and in test [5] was inactive.
As to `O=C1C(SCCO)=C(SCCO)C(=O)c2ccccc21`, in test [8], the Potency is 10 µM (active). Moreover, the molecule was classed as inactive in [4]. Further, the Potency result in test [6] is “inactive”.
For the molecule `CC(C)NC[C@@H](O)c1ccc(O)c(O)c1`, the Potency entry in [3] and in test [6] was “inactive” throughout. For the same molecule, in test [5], the call was inactive.
As to `CC(C)ON([C@@H](C(=O)NO)C(C)C)S(=O)(=O)c1ccc(-c2ccccc2)cc1`, the Potency result in test [3] and in test [6] was “inactive” in each case. Besides, the call in [5] was inactive.
`CC1(C)S[C@@H]2[C@H](NC(=O)[C@H](N)c3ccccc3)C(=O)N2[C@H]1C(=O)O`: in test [7], the activation is 1.65% (inactive).
`S=C(S)OC1CC2CC1C1CCCC21` (configuration not stated): the Potency result in [3] and in test [6] was “inactive” throughout. In addition, the molecule was classed as inactive in [4] and in test [5].
For the molecule `N.N.N.N.N.N.N.N.N.N.N.N.N.N.O.O.[Ru+4].[Ru+5].[Ru+5]`, the Potency result in test [8] is “inactive”. Besides, the call in [5] was inactive.
With `CCCCCCCCCCCCCCCCCC(=O)NCC(COP(=O)([O-])OCC[N+](C)(C)C)OCC` (configuration not stated), the Potency result in [3] and in test [6] was “inactive” throughout. Besides, the molecule was called inactive in test [4] and in test [5].
Consider `O=C(O)CC1CCCc2ccccc2C1O` (configuration not stated), for which the Potency entry in test [3] and in test [6] was “inactive” each time. The molecule was classed as inactive in test [4] and in [5].
Turning to `CCOC(=O)N1CCN(/[N+]([O-])=N/Oc2ccc([N+](=O)[O-])cc2[N+](=O)[O-])CC1`, the Potency result in test [3] and in test [6] was “inactive” throughout. The molecule was called inactive in [4].
For `CCCCCCCC/C=C\CCCCCCCC(=O)NCCO`, the Potency entry in [3] and in test [6] was “inactive” in each case. Also, the molecule was classed as inactive in test [4] and in test [5].
On to `Cc1ccc(S(=O)(=O)/C=C/C#N)cc1`, for which, in [8], the Potency was 12.6 µM (active). In addition, the molecule was classed as inactive in [5]. In addition, in test [6], the Potency entry is “inactive”.
Take `NC(=S)NCCC[C@H](N)C(=O)O`: the Potency result in [3] and in test [6] was “inactive” throughout. Also, the call in test [4] and in [5] was inactive.
On to `Oc1cc2c(cc1O)CN(C(=S)NCCc1ccc(Cl)cc1)CCC2`, for which, in test [8], the Potency is 2.24 µM (active). For the same molecule, the result in test [5] was inactive. Also, the Potency result in test [6] was “inactive”.
In the case of `CC(=O)/C=C1\C(=O)N(C)c2ccccc21`, the Potency entry in [3] and in test [6] was “inactive” each time. Further, the molecule was called inactive in test [4].
For `O=C(Nc1cccc(C(=O)Nc2ccc(S(=O)(=O)O)c3cc(S(=O)(=O)O)cc(S(=O)(=O)O)c23)c1)Nc1cccc(C(=O)Nc2ccc(S(=O)(=O)O)c3cc(S(=O)(=O)O)cc(S(=O)(=O)O)c23)c1`, the molecule was classed as inactive in [4] and in test [5]. Further, the Potency result in test [6] was “inactive”.
Take `N#C/C(=C\c1ccc(-c2cc(Cl)ccc2Cl)o1)C(=O)Nc1cccc2ncccc12`: the Potency entry in [3] and in [6] was “inactive” each time. The outcome in [4] and in [5] was inactive.
Regarding `OCC1O[C@H]([S-])[C@H](O)[C@@H](O)[C@@H]1O.[Au+]` (some centres not stated), the Potency entry in test [8] and in test [6] was “inactive” in each case. The result in test [4] was inactive.
For the molecule `CC(C)NCC(O)COc1cccc2ccccc12` (configuration not stated), the Potency result in test [8], in test [6] and in test [1] was “inactive” throughout. The molecule was classed as inactive in test [4] and in test [5]. For the same molecule, the activation in test [7] was -4.3% (inactive) and -0.33% (inactive); in test [2] it was -0.327% (inactive) and 0.291% (inactive).
Turning to `CCNC(=O)[C@H]1O[C@@H](n2cnc3c(N)nc(NCCc4ccc(CCC(=O)O)cc4)nc32)[C@H](O)[C@@H]1O`, the Potency entry in test [3] is “inactive”. Besides, the molecule was classed as inactive in test [4] and in test [5]. The Potency in test [6] is 5.17 µM (active).
Consider `CN(C)c1ccc(N=NS(=O)(=O)O)cc1`, for which, in test [1], the Potency was 37.6 µM (active) and 24.3 µM (active). In addition, the activation in [7] is -1.59% (inactive) and 15.3% (inactive).
As for `Nc1ccc(O)c([N+](=O)[O-])c1`, the Potency in test [1] is 26.6 µM (active) and 24.3 µM (active). In test [2], the activation is -0.599% (inactive) and -0.904% (inactive).
`O=C1NC(=O)/C(=C/c2ccc(-c3ccc(F)cc3O)o2)S1`: the Potency entry in test [3] and in test [6] was “inactive” throughout. Besides, in [4], the molecule was classed as inactive.
With `COc1cc2c(CCNC(C)=O)c[nH]c2cc1Cl`, the Potency entry in [3] and in test [6] was “inactive” throughout. Further, the molecule was called inactive in test [5].
Turning to `C=CCc1cccc(/C=N/NC(=O)CN2CCN(Cc3ccccc3)CC2)c1O`, the Potency in test [9] was 16.6 µM (active). The call in [10] and in [13] was inactive. Moreover, in test [11], the viability (% of control) was 11.3%. For the same molecule, the viability, percent of control in [12] was 26%.
Take `COc1cc(OC)c(/C=C2/C(=O)Nc3ccccc32)c(OC)c1`: the Potency entry in test [3] and in test [6] was “inactive” throughout. In addition, the outcome in [4] and in test [5] was inactive.
On to `O=C1/C(=C/c2ccsc2)CC/C1=C\c1cccs1`, for which the Potency entry in test [3] and in [6] was “inactive” throughout.
`CC12C(=O)OC(=O)C1(C)C1CCC2O1` (configuration not stated): the Potency entry in test [3] and in test [6] was “inactive” in each case. The outcome in test [4] and in test [5] was inactive.
Consider `N#C/C(=C\c1ccc(O)c(O)c1)C(=O)NCCCc1ccccc1`, for which the Potency result in test [3] and in [6] was “inactive” throughout. Moreover, the result in test [5] was inactive.
Turning to `O=C1NC(O)=NC1(c1ccccc1)c1ccccc1`, the Potency entry in test [6] was “inactive”.
